MMP13 inh – human MMP13 inhibitors, primary screen, biochemical, FRET peptide cleavage; Collagenase 3 (Homo sapiens), P45452; MMP-13 fTHP FRET cleavage, Mca fluorescence; inhibition, % at 4 µM; actives 0.07% (n = 65,000); AID 570, 2006;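 active = inhibition above the mean of compound-free control plate wells plus 3 SD, cut at about 14% in these data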;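 also: 0% = DMSO wells and 100% = wells with reference MMP-13 inhibitor after basal subtraction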
Her2 expr inh – inhibitors of Her2 protein expression, primary screen, SKBR-3 cells, AlphaScreen, 66K library | Receptor tyrosine-protein kinase erbB-2 (Homo sapiens), P04626 | SKBR-3 HER2 protein level, 18-24 h; stronger effect = lower value | HER2 level % of control, % at 10 µM | actives 0.69% (n = 65,000) | AID 645, 2007;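 active = HER2 level under 5% of the carrier-only control; inconclusive = no clear call, values can overlap the other calls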;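 also: 100% = DMSO carrier and 0% = 500 nM PU-H71 HSP90 inhibitor; lower value means stronger loss of Her2 protein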
Target sequence (P04626 whole entry, looked up): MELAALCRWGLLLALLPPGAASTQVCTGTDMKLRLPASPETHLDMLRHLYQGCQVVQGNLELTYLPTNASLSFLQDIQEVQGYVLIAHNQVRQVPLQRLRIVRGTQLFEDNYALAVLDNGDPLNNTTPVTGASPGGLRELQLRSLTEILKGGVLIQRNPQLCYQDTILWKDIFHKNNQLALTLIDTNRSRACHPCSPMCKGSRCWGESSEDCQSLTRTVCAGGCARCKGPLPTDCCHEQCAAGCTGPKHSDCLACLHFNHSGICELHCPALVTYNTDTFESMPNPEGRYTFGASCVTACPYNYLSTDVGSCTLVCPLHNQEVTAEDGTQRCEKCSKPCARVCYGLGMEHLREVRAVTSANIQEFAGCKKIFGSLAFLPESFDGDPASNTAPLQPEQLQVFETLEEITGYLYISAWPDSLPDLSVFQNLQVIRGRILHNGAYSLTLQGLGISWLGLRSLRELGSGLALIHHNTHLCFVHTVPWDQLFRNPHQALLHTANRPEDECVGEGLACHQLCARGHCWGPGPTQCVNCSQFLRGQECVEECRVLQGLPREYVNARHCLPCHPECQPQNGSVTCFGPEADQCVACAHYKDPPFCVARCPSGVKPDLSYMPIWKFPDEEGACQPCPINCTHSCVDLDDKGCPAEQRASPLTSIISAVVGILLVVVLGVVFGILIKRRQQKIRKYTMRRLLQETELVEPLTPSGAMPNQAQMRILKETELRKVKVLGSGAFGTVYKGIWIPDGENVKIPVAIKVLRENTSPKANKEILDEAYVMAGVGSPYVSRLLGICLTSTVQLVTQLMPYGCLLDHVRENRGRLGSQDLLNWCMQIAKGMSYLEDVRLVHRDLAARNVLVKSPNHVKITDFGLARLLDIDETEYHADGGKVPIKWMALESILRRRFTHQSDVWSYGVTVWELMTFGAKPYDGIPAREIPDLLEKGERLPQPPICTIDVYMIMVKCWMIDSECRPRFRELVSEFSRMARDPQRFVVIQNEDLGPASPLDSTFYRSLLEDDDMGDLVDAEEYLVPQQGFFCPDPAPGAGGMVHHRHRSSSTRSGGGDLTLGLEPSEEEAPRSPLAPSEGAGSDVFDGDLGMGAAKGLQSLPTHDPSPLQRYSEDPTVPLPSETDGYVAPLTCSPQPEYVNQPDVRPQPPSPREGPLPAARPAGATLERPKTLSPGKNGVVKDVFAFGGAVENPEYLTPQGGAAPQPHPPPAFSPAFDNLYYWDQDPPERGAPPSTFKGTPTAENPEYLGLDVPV
SKBR3 24h inh – SK-BR-3 proliferation inhibitors, primary screen, cell-based, human, 24 h | SK-BR-3 viability, CellTiter-Glo ATP luminescence; stronger effect = lower value | viability, % at 10 µM | actives 0.47% (n = 41,000) | AID 847, 2007;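 active = viability at or below the median of all test compounds minus 3 SD, in both replicates if run twice, cut at about 45% in these data; inconclusive = duplicate replicates that disagree with each other; inactive = viability above that cutoff in every replicate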;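 also: 100% = median untreated cell wells and 0% = median positive control drug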
Numbers without * were called inactive; ? = inconclusive; . = not tested or not shown. In the library only some 0.94% were active in any assay of this set; here they are far more common.

SMILES	MMP13 inh	Her2 expr inh	SKBR3 24h inh
O=C(C1CCCN(S(=O)(=O)c2cnc[nH]2)C1)N1CC(=O)N(CCc2ccccc2)C(=O)C1 (stereo unspecified)	10	88	.
Cc1ccc(S(=O)(=O)NC(CN2CCOCC2)=NCCNS(=O)(=O)c2ccccc2)cc1	-3	91	92
CCN1CCc2c(sc(NC(=O)c3ccc(S(=O)(=O)N4CCOCC4)cc3)c2C(N)=O)C1	2	100	.
Cc1c(S(=O)(=O)Nc2cccc(Cl)c2)c(=O)n(C)c(=O)n1C	-4	107	.
Cn1c(C(=O)O)c(CC(=O)Nc2ccccc2F)c2ccccc21	-6	75	30*
O=C1c2cccc3cccc(c23)C(=O)N1c1nncs1	-22	-29*	85
Cc1cc(C(=O)NCc2ccccc2Br)no1	1	109	87
C=CCn1c(SCC(=O)C(C)(C)C)nnc1-c1ccccn1	2	75	86
Cc1onc(-c2ccccc2)c1C(=O)n1nnc2ccccc21	8	2.2*	.
C=CCn1c(=O)/c(=C/c2ccc(O)cc2)s/c1=C(/C#N)c1nnc2n1CCCCC2	10	94	.
COc1ccc(-n2nnnc2SCC(=O)c2cccc(OC)c2)cc1	-2	84	70
Cc1[nH]c2ccccc2c1C(=O)CN1CCCCC1C (stereo unspecified)	0	96	123
CC1CCCN(C(=O)C(Cc2ccccc2)n2cccc2)C1 (stereo unspecified)	0	85	.
COC(=O)CSc1cc(SCC(=O)OC)c(C#N)c(SCC(=O)OC)c1	-3	2.9*	48
CN1CCN(C(=O)N2CCNC2=O)CC1	3	119	.
O=C1NCC(O)=C1C=NCCCO	5	92	31*
COc1cccc(N2CCN(C(=O)CN(C)S(=O)(=O)c3ccc4c(c3)CCC(=O)N4)CC2)c1	3	87	.
Clc1ccccc1Cn1nnc2c(N3CCCC3)ncnc21	-4	103	.
CC(=O)NC(CCS(C)(=O)=O)C(=O)N1CCc2ccccc21 (stereo unspecified)	4	71	65
CCOc1ccccc1OCc1nn2c(COc3ccccc3)nnc2s1	4	52	84
N#CC1=C2SCN(c3ccccc3)CN2C(=O)CC1c1ccccc1Cl (stereo unspecified)	4	99	.
C=CCn1c(=O)c2ccccc2n2c(SCc3cc(=O)n4ccsc4n3)nnc12	3	-15*	.
CCC(C)C(NC(=O)OC(C)(C)C)C(=O)NCc1ccco1 (stereo unspecified)	0	101	.
CC(C(=O)Nc1ccc(S(=O)(=O)N2CCOCC2)cc1)N(c1ccccc1)S(C)(=O)=O (stereo unspecified)	5	89	122
Cc1cccc(N(CC(=O)NCc2ccc3c(c2)OCO3)C(=O)CCC(=O)Nc2ccccn2)c1	1	-30*	56
SMILES	MMP13 inh	Her2 expr inh	SKBR3 24h inh
N#Cc1ccc2ccn(CC(=O)NCc3ccccc3)c2c1	-13	77	.
CCOC(=O)c1cc(-c2nnc(SCC(=O)Nc3ccc(F)cc3)o2)c(C)nc1C	4	99	.
N#CCCCSc1nnc(-c2ccc(Cl)cc2)n1-c1ccccc1	-1	109	74
Cc1ccc(S(=O)(=O)c2c(C)nn(C(C)(C)C)c2OC(=O)c2ccc(Br)o2)cc1	7	4.1*	.
COC(=O)Cc1nnc(NC(=O)c2ccccc2)s1	1	50	93
COc1ccc(-n2nnc3c(SCC(=O)c4ccccc4)ncnc32)cc1	3	77	.
CC(C)C(OC(=O)CN1C(=O)COc2ccccc21)C(=O)NC1CCCC1 (stereo unspecified)	0	80	92
COCCNc1nc(C(C)(C)C)nc2c1nnn2Cc1ccccc1Cl	-2	-25*	83
CCOC(=O)c1sc2ncnc(N3CCN(C(=O)OCC)CC3)c2c1C	2	140	42*
CC1=CC(C)(C)Nc2ccc(OC(=O)c3cccnc3)cc21	6	65	.
O=C(CSc1ncn[nH]1)NCCOc1ccccc1	0	85	.
O=C1C2ON(c3ccccc3)C(c3cccnc3)C2C(=O)N1c1ccccc1 (stereo unspecified)	-3	91	90
CN(c1ccc(O)cc1)c1nc(-c2ccccc2)cs1	20*	61	.
Cc1cc2ccccc2c(=O)n1CC(=O)N1CCN(c2cccc(Cl)c2)CC1	0	145	29*
Cc1ccc(C)n1-c1ccc(N2CCOCC2)nc1	-56	-19*	98
COc1cc2cc(CN(Cc3cccnc3)C(=O)NCc3ccccc3)c(=O)[nH]c2cc1OC	-41	110	.

High-throughput results: PubChem, several laboratories
